Data on 40 compounds can be found in PubChem BioAssay (Tox21).

Each structure is given as a SMILES string. Inconclusive results are not listed. The source made the active and inactive calls. Calls follow the shape of the full dose curve. Non-standard residues stand in square brackets, D forms with d. Residues, ends and D or L forms follow the SMILES beside them. *: point of attachment. Sta = CC(C)C[C@H](N)[C@@H](O)CC(=O)O; Isovaleryl = CC(C)CC(=O)*

The experiment in a line: qHTS assay for small molecule agonists of the p53 signaling pathway - cell viability (AID 651633).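 Also: p53RE-bla HCT reporter cells with a stable beta-lactamase p53 reporter; nearly all actives have a fitted effect of over 30% in size.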 The note with it: p53RE-bla HCT-116 viability, ATP luminescence, 16 h; series mostly up to 83.3 µM. The text has this: National Center for Advancing Translational Sciences [NCATS]
NIH Chemical Genomics Center [NCGC]
U.S. Environmental Protection Agency [EPA]
National Institutes of Environmental Health Sciences [NIEHS]
National Toxicology Program [NTP]
U.S. Food and Drug Administration [FDA]
p53, a tumor suppressor protein, is activated following cellular insult, including DNA damage and other cellular stresses. The activation of p53 regulates cell fate by inducing DNA repair, cell cycle arrest, apoptosis, or cellular senescence. The activation of p53, therefore, is a good indicator of DNA damage and other cellular stresses. […] The activation of the reporter gene under culture conditions can be detected by fluorescence intensity. This cell line was used to screen the Tox21 compound library in a 1536-well plate format and to identify agonists that activate the p53 signaling pathway.
Tox21 Assay Protocol Summary:
The p53RE-bla cells were dispensed at 4,000 cells/5 ul/well in 1536-well black wall/clear bottom plates using a Multidrop dispenser. After the assay plates were incubated at a 37 C/5% CO2 incubator for 5 hours, 23 nL of compounds dissolved in DMSO, positive controls or DMSO only was transferred to the assay plate by a pin tool. The plates were incubated at 37 C for 16 hours. After 1 uL of LiveBLAzerTM B/G FRET substrate was added using a Flying Reagent Dispenser, the plates were incubated at room temperature for 2 hours, and fluorescence intensity was measured by an Envision plate reader.
For cell viability readout that measures cytotoxicity, 4 ul/well of CellTiter-Glo reagent was added into the assay plates using a Flying Reagent Dispenser. After 30 min incubation at room temperature, the luminescence intensity in the plates was measured using a ViewLux plate reader.
A general note: Quantitative high-throughput screening tests each substance at several concentrations.
As to `CC(C)CC(=O)N[C@H](C(=O)N[C@H](C(=O)N[C@@H](CC(C)C)[C@@H](O)CC(=O)N[C@@H](C)C(=O)N[C@@H](CC(C)C)[C@@H](O)CC(=O)O)C(C)C)C(C)C` (Isovaleryl-VV[Sta]A[Sta]-OH), the result was inactive.
Turning to `O=S(=O)(O)CC(O)CCl` (stereo not given), the compound was called inactive.
Take `C=C(C)C(=O)OCCCC`: the outcome was inactive.
Next, `CCCCCC(=O)CC`: “inactive”.
Next, `O=Cc1ccc(C(=O)O)cc1`: “inactive”; `Cc1cccc(N)n1`: “inactive”.
As for `CC(=O)SCC(CC(=O)c1ccc(C)cc1)C(=O)O` (stereo not given), the outcome was inactive.
The entry for `CC(C)(Sc1cc(C(C)(C)C)c(O)c(C(C)(C)C)c1)Sc1cc(C(C)(C)C)c(O)c(C(C)(C)C)c1` is “inactive”.
For `C/C(Cl)=C/CCl`, the outcome was inactive.
The entry for `O=C(O)CCCCCCCCCC(=O)O` is “inactive”.
`CCCCNCC`: the compound was called inactive.
On to `CCCCCCCCS(=O)(=O)O`, for which the compound was called inactive.
The entry for `CC(=O)OCC(=O)[C@@]1(O)CC[C@H]2[C@@H]3CCC4=CC(=O)C=C[C@]4(C)[C@H]3[C@@H](O)C[C@@]21C` is “inactive”.
Next, `CCCCCCCCCCCC(C)=O`: “inactive”; `CC12CCCC=C1C(=O)OC2=O` (stereo not given): “inactive”.
Next, `O=C1Nc2ccccc2C1=O`: “inactive”; `CCOC(=O)CC(C(C)=O)C(C)=O`: “inactive”.
Regarding `CCCCCCCCCCCCCCCC/C=C/C1CC(=O)OC1=O` (stereo not given), the compound was classed as inactive.
The entry for `C=C(C)C(=O)OCCOC1CC2CC1C1C=CCC21` (stereo not given) is “inactive”; for `CN1C(CCl)Nc2cc(Cl)c(S(N)(=O)=O)cc2S1(=O)=O` (stereo not given) it is “inactive”.
Next, `C[n+]1ccccc1/C=N/O`: “inactive”.
On to `CC[C@@]1(c2ccccc2)NC(=O)N(C)C1=O`, for which the outcome was inactive.
Turning to `C/C=C/C(=O)CCCC`, the outcome was inactive.
Next, `COc1cc(NS(=O)(=O)c2ccc(N)cc2)ncn1`: “inactive”; `Cc1cc(O)c(Cl)cc1C`: “inactive”.
Regarding `CC(CN1CC(=O)NC(=O)C1)N1CC(=O)NC(=O)C1` (stereo not given), the call was inactive.
Next, `CCNC(=O)C(C)OC(=O)Nc1ccccc1` (stereo not given): “inactive”; `CCO[Si](CC(C)C)(OCC)OCC`: “inactive”; `O=C1c2ccccc2C(=O)N1CO`: “inactive”.
The entry for `Nc1nc(Cl)cc(Cl)n1` is “inactive”.
Next, `CC(C)=CCC/C(C)=C\C#N`: “inactive”; `O=c1c(O)c(O)c1=O`: “inactive”; `O=C(CCBr)N1CCN(C(=O)CCBr)CC1`: “inactive”.
For `Nc1ccc(C(=O)NCC(=O)O)cc1`, the compound was called inactive.
The entry for `CCCCCCCCCCCCCCBr` is “inactive”; for `COC(=O)c1ccccc1Cl` it is “inactive”.
Turning to `Cc1ccc2ccccc2n1`, the compound was called inactive.
With `CC(=O)Nc1ccc(S(=O)(=O)Nc2cc(C)on2)cc1`, the outcome was inactive.
Next, `CCOC(=O)c1ccc(N(C)C)cc1`: “inactive”; `C=CC(=O)OCCOCCOCC`: “inactive”.
